Test results: PubChem BioAssay (NCI)
“And” between values parts separate entries of the source, which are not always exact repeats. Identical values can stand only once. The panel holds about 79,000 compounds, 15% with a hit somewhere; the sample as a whole holds those more often. Values without a mark were called inactive. The source made the active and inactive calls. Cut-off read from the data, not from the text of the source: active = growth inhibition above about 70%; inactive = the rest.

test: NCI Yeast Anticancer Drug Screen. Data for the cln2 rad14 strain (AID 165);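 note: 0% = growth equal to vehicle treated cultures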; settings: S. cerevisiae cln2 rad14 strain, at 50.0 µM, active compounds read high
How it was run: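 cln2 rad14 yeast strain; compound exposure; growth inhibition read vs vehicle controls.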

| Structure (SMILES) | growth inhibition |
| --- | --- |
| COc1cccc2c1C(=O)c1c(O)c3c(c(O)c1C2=O)C[C@@](O)(C(C)=O)C[C@@H]3OC1CC(O)C(O)C(C)O1 (stereo partly specified) | 83.3% (active) |
| COc1cccc2c1C(=O)c1c(O)c3c(c(O)c1C2=O)C[C@@](O)(C(C)=O)C[C@@H]3OC1CC(N(C)C)C(O)C(C)O1 (stereo partly specified) | 90.2% (active) |
| C[N+]1(C)CCC(c2ccccc2)(c2ccccc2)C(=O)C1 | 47.4% and -25.8% |
| CC[C@@]1(OC(=O)C(N)CCCCN)C(=O)OCc2c1cc1n(c2=O)Cc2cc3ccccc3nc2-1 (stereo partly specified) | 45.5% |
| CCN(CCO)CCNc1ccc(C)c2sc3ccccc3c(=O)c12 | 90.8% (active) |
| NC(=O)SCC(=O)NNc1ccccc1 | 82.2% (active) |
| CCN(CC)c1ccc(C(=C2C=CC(=[N+](CC)CC)C=C2)c2ccc(N(CC)CC)cc2)cc1 | 76% (active) |
| Nc1ncnc2c(C3OC(CO)C(O)C3O)scc12 (stereo unspecified) | 30.9% |
| Nc1ccc(Cn2ccc3c4c(N)nc(N)nc4ccc32)cc1 | 63.2% |
| Cc1n(CC(C)C)c2c([n+]1C)C(=O)c1ccccc1C2=O | 89% (active) |
| c1ccc(Cc2cc3ccccc3c3ccccc23)cc1 | -0.55% |
| Nc1nc(N)c2c(Cl)c(CNc3ccc(Cl)c(Cl)c3)ccc2n1 | 89.9% (active) |
| C=C1CC2(CC(c3ccccc3OC)OC(c3ccccc3OC)C2)OC1=O (stereo unspecified) | 71.8% (active) |
| O=[N+]([O-])c1c(Cl)nc2ccccn12 | -0.55% |
| C/C(=N\NC(=S)N1CCN(c2ccccn2)CC1)c1nccs1 | 89.5% (active) |
| Clc1nc(Cl)c(Cl)c(Cl)n1 | 13.1% |
| COc1ccc(COc2ccc(C(=O)CCN3CCOCC3)cc2)cc1 | 93.8% (active) |
| O/N=C/c1cc(I)c(O)c(I)c1 | 98.3% (active) |
| COC1OC2COC(c3ccccc3)OC2C(O)C1OS(=O)(=O)c1ccc(C)cc1 (stereo unspecified) | 31.8% and -1.35% |

| Structure (SMILES) | growth inhibition |
| --- | --- |
| C=C1CC2(CC(c3ccccc3C)OC(c3ccccc3C)C2)OC1=O (stereo unspecified) | 84% (active) |
| Cc1ccc2c(c1)C1(C)OC(C=CC1=O)O2 (stereo unspecified) | 90.5% (active) |
| COc1cc(OC)c(OC)cc1/C=C\c1ccnc2ccccc12 | 41.5% |
| Cc1n(Cc2ccccc2)c2c([n+]1C)C(=O)c1ccccc1C2=O | 89.2% (active) |
| O=[N+]([O-])c1cc2c(cc1S(=O)(=O)O)C1C(C3C2C2(Cl)C(Cl)=C(Cl)C3(Cl)C2(Cl)Cl)C2(Cl)C(Cl)=C(Cl)C1(Cl)C2(Cl)Cl (stereo unspecified) | 54.2% |
| CCOC(=O)Nc1c(C)cc(C)c(Br)c1C | 98.9% (active) |
| COc1cc2c(c(OC)c1OC)-c1ccc(SC)c(=O)cc1C(NC(=O)c1ccccc1)CC2 (stereo unspecified) | 52.9% |
| CCCCCCCCCCS(=O)CC(CO)NC(=O)/C=C/c1c(C)[nH]c(=O)[nH]c1=O (stereo unspecified) | 84.2% (active) |
| C/C(N=NC(=S)N1CCCCCC1)=C1\C=CC=CN1O | 30.6% |
| Cc1cc(NCCCCCCCNc2cc(C)nc3cc([N+](=O)[O-])ccc23)c2ccc([N+](=O)[O-])cc2n1 | 57.8% |
| CC1CC[P+](c2ccccc2)(c2ccccc2)c2c1ccc1ccccc21 (stereo unspecified) | 88.8% (active) |
| O=C1C(Cl)=C(N2CCN(C3=C(Cl)C(=O)c4ccccc4C3=O)CC2)C(=O)c2ccccc21 | 87.8% (active) |
| CCN1CCC(O)(c2ccc(Oc3ccccc3)cc2)C(C(=O)c2ccc(Oc3ccccc3)cc2)C1 (stereo unspecified) | 0.95% |
| Cc1ccc(NCCN(C)C)c2c(=O)c3cc(O)ccc3sc12 | 90% (active) |
| COc1ccc2nc(C)cc(NCCCCCCCCCNc3cc(C)nc4ccc(OC)cc34)c2c1 | 71% (active) |
| Cc1n(-c2ccccc2)c2c([n+]1Cc1ccc([N+](=O)[O-])cc1)C(=O)c1ccccc1C2=O | 85.2% (active) |
| CC1(O)Cc2c(O)c3c(c(O)c2CC1O)C(=O)C=CC3=O (stereo unspecified) | 14.9% |
| c1ccc(C2=NC(c3ccccc3)=NS(S3=NC(c4ccccc4)=NC(c4ccccc4)=N3)=N2)cc1 (stereo unspecified) | 43% |
| CC[C@](O)(CC(=O)O[C@H]1C(=O)O[C@@H]2C[C@H]3C(C)=CC(=O)[C@@H](O)[C@]3(C)[C@H]3[C@@]4(O)OC[C@]32[C@@H]1[C@@H](C)[C@H]4O)C(C)C | 92.1% (active) |

test: NCI Yeast Anticancer Drug Screen. Data for the bub3 strain (AID 167); settings: S. cerevisiae bub3 mutant strain, at 5.0 µM (retest, dose inferred, filed as 0.5), active compounds read high
How it was run: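 In this screen, a yeast mutant lacking normal mitotic checkpoint function is challenged with compound. Relative growth versus vehicle gives the inhibition value.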

| Structure (SMILES) | growth inhibition |
| --- | --- |
| COc1cccc2c1C(=O)c1c(O)c3c(c(O)c1C2=O)C[C@@](O)(C(C)=O)C[C@@H]3OC1CC(O)C(O)C(C)O1 (stereo partly specified) | 34% |
| COc1cccc2c1C(=O)c1c(O)c3c(c(O)c1C2=O)C[C@@](O)(C(C)=O)C[C@@H]3OC1CC(N(C)C)C(O)C(C)O1 (stereo partly specified) | 99% (active) |
| C[N+]1(C)CCC(c2ccccc2)(c2ccccc2)C(=O)C1 | -22% |
| CC[C@@]1(OC(=O)C(N)CCCCN)C(=O)OCc2c1cc1n(c2=O)Cc2cc3ccccc3nc2-1 (stereo partly specified) | 22% |
| CCN(CCO)CCNc1ccc(C)c2sc3ccccc3c(=O)c12 | 6% |
| NC(=O)SCC(=O)NNc1ccccc1 | 13% |
| CCN(CC)c1ccc(C(=C2C=CC(=[N+](CC)CC)C=C2)c2ccc(N(CC)CC)cc2)cc1 | 98% (active) |
| Nc1ncnc2c(C3OC(CO)C(O)C3O)scc12 (stereo unspecified) | -21% |
| Nc1ccc(Cn2ccc3c4c(N)nc(N)nc4ccc32)cc1 | -10% |
| Cc1n(CC(C)C)c2c([n+]1C)C(=O)c1ccccc1C2=O | 60% |
| c1ccc(Cc2cc3ccccc3c3ccccc23)cc1 | 2% |
| Nc1nc(N)c2c(Cl)c(CNc3ccc(Cl)c(Cl)c3)ccc2n1 | 74% (active) |
| C=C1CC2(CC(c3ccccc3OC)OC(c3ccccc3OC)C2)OC1=O (stereo unspecified) | 21% |
| O=[N+]([O-])c1c(Cl)nc2ccccn12 | 0% |
| C/C(=N\NC(=S)N1CCN(c2ccccn2)CC1)c1nccs1 | 73% (active) |
| Clc1nc(Cl)c(Cl)c(Cl)n1 | 23% |
| COc1ccc(COc2ccc(C(=O)CCN3CCOCC3)cc2)cc1 | 51% |
| O/N=C/c1cc(I)c(O)c(I)c1 | 99% (active) |
| COC1OC2COC(c3ccccc3)OC2C(O)C1OS(=O)(=O)c1ccc(C)cc1 (stereo unspecified) | -3% |

| Structure (SMILES) | growth inhibition |
| --- | --- |
| C=C1CC2(CC(c3ccccc3C)OC(c3ccccc3C)C2)OC1=O (stereo unspecified) | 74% (active) |
| Cc1ccc2c(c1)C1(C)OC(C=CC1=O)O2 (stereo unspecified) | 97% (active) |
| COc1cc(OC)c(OC)cc1/C=C\c1ccnc2ccccc12 | 6% |
| Cc1n(Cc2ccccc2)c2c([n+]1C)C(=O)c1ccccc1C2=O | 72% (active) |
| O=[N+]([O-])c1cc2c(cc1S(=O)(=O)O)C1C(C3C2C2(Cl)C(Cl)=C(Cl)C3(Cl)C2(Cl)Cl)C2(Cl)C(Cl)=C(Cl)C1(Cl)C2(Cl)Cl (stereo unspecified) | -1% |
| CCOC(=O)Nc1c(C)cc(C)c(Br)c1C | -5% |
| COc1cc2c(c(OC)c1OC)-c1ccc(SC)c(=O)cc1C(NC(=O)c1ccccc1)CC2 (stereo unspecified) | -29% |
| CCCCCCCCCCS(=O)CC(CO)NC(=O)/C=C/c1c(C)[nH]c(=O)[nH]c1=O (stereo unspecified) | 50% |
| C/C(N=NC(=S)N1CCCCCC1)=C1\C=CC=CN1O | 21% |
| Cc1cc(NCCCCCCCNc2cc(C)nc3cc([N+](=O)[O-])ccc23)c2ccc([N+](=O)[O-])cc2n1 | 1% |
| CC1CC[P+](c2ccccc2)(c2ccccc2)c2c1ccc1ccccc21 (stereo unspecified) | 67% |
| O=C1C(Cl)=C(N2CCN(C3=C(Cl)C(=O)c4ccccc4C3=O)CC2)C(=O)c2ccccc21 | 39% |
| CCN1CCC(O)(c2ccc(Oc3ccccc3)cc2)C(C(=O)c2ccc(Oc3ccccc3)cc2)C1 (stereo unspecified) | 14% |
| Cc1ccc(NCCN(C)C)c2c(=O)c3cc(O)ccc3sc12 | 4% |
| COc1ccc2nc(C)cc(NCCCCCCCCCNc3cc(C)nc4ccc(OC)cc34)c2c1 | -40% |
| Cc1n(-c2ccccc2)c2c([n+]1Cc1ccc([N+](=O)[O-])cc1)C(=O)c1ccccc1C2=O | -6% |
| CC1(O)Cc2c(O)c3c(c(O)c2CC1O)C(=O)C=CC3=O (stereo unspecified) | 1% |
| c1ccc(C2=NC(c3ccccc3)=NS(S3=NC(c4ccccc4)=NC(c4ccccc4)=N3)=N2)cc1 (stereo unspecified) | 30% |
| CC[C@](O)(CC(=O)O[C@H]1C(=O)O[C@@H]2C[C@H]3C(C)=CC(=O)[C@@H](O)[C@]3(C)[C@H]3[C@@]4(O)OC[C@]32[C@@H]1[C@@H](C)[C@H]4O)C(C)C | 51% |
